Assay results taken from ChEMBL document CHEMBL3988442, “University of Dundee, Small-Polar-MMV Screening Library” (2021).

Molecular target: T1, Methionyl-tRNA synthetase, putative (Leishmania donovani (strain BPK282A1)) (UniProt E9BF75)
T1 sequence (whole entry): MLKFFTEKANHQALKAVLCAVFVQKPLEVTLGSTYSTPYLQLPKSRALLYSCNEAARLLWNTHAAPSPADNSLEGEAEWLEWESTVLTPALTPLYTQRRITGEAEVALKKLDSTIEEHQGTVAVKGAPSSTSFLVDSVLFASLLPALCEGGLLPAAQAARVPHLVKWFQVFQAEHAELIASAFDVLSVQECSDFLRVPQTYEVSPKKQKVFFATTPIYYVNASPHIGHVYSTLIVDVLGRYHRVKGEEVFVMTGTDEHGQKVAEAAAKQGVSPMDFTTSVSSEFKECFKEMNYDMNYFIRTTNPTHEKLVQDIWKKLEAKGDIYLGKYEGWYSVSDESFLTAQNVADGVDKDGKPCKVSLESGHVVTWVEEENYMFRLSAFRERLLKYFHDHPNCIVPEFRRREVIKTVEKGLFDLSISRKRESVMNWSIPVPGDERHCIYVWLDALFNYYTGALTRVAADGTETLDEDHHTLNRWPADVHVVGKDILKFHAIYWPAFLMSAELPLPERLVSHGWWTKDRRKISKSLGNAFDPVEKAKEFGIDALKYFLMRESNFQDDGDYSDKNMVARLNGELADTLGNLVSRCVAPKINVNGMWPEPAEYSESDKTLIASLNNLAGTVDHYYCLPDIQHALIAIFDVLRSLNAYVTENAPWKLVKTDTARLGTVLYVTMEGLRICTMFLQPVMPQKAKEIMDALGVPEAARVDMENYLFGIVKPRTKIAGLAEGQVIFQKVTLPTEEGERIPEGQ
Test: Leishmania donovani Methionine tRNA synthetase (LdMetRS):v7. Dose response assay
Format: functional
Parameters: conc 80 nM, time 150 minutes

**Q.** What does the source list for `NS(=O)(=O)c1cccnc1Nc1cc(C(=O)N2CCC2)cc(C(F)(F)F)c1`?
**A.** PXC50 (MAX_EFFECT 2.375296912): < 4; PXC50 (MAX_EFFECT 5.755395683): < 4; PXC50 (MAX_EFFECT -0.429184549): < 4

**Q.** What does the source list for `CC1COc2ccccc2N1C(=O)CCc1cscn1` (centres undefined)?
**A.** PXC50 (MAX_EFFECT 3.401360544): < 4; PXC50 (MAX_EFFECT 4.347826087): < 4; PXC50 (MAX_EFFECT 6.479859895): < 4

**Q.** How did the PXC50 (MAX_EFFECT 5.69259962) turn out when `NC(=O)c1cccnc1Nc1cccc(S(N)(=O)=O)c1` was run?
**A.** < 4

**Q.** What about the PXC50 (MAX_EFFECT 12.33480176) of the same compound?
**A.** < 4

**Q.** And the PXC50 (MAX_EFFECT 15.08264463)?
**A.** < 4

**Q.** Which PXC50 (BOTTOM 6.09090205, HILLSLOPE 1.180798676, MAX_EFFECT 57.89473684, TOP 61.13511107) does the source give for `COC1CCCCC1Nc1nc(Nc2ccc(F)c(F)c2)nc2c1cnn2C` (centres undefined) here?
**A.** 4.92

**Q.** And the PXC50 (MAX_EFFECT 49.43396226)?
**A.** < 4

**Q.** What about the PXC50 (MAX_EFFECT 49.87277354) of the same compound?
**A.** < 4

**Q.** Which PXC50 (BOTTOM 2.552520772, HILLSLOPE 1.745088914, MAX_EFFECT 107.6446281, TOP 100.0) does the source give for `CC(CO)Nc1nc(Nc2ccc(F)c(F)c2)nc2c1cnn2C` (centres undefined) here?
**A.** 4.83

**Q.** And the PXC50 (BOTTOM 8.006700064, HILLSLOPE 1.180035315, MAX_EFFECT 70.20872865, TOP 73.72941327)?
**A.** 5.16

**Q.** And the PXC50 (BOTTOM -2.864211308, HILLSLOPE 1.095022811, MAX_EFFECT 93.83259912, TOP 100.0)?
**A.** 4.9

**Q.** `Cn1ncc2c(NCCO)nc(NCCN3CCOCC3)nc21` was tested. Which PXC50 (MAX_EFFECT 4.109589041) did it give?
**A.** < 4

**Q.** What about the PXC50 (MAX_EFFECT 10.0) of the same compound?
**A.** < 4

**Q.** What about the PXC50 (MAX_EFFECT 11.56069364) of the same compound?
**A.** < 4

**Q.** Which PXC50 (BOTTOM 0.0, HILLSLOPE 0.946216108, MAX_EFFECT 71.34724858, TOP 77.67704584) does the source give for `CN(CCO)c1nc(Nc2ccc(F)c(F)c2)nc2c1cnn2C` here?
**A.** 5.71

**Q.** And the PXC50 (BOTTOM 6.419914674, HILLSLOPE 1.323004722, MAX_EFFECT 73.51598174, TOP 75.78870148)?
**A.** 5.35

**Q.** And the PXC50 (BOTTOM 11.43918674, HILLSLOPE 1.794336173, MAX_EFFECT 61.32075472, TOP 56.10925087)?
**A.** 5.63

**Q.** For `OCCNc1ccnc(Nc2cccc(F)c2)n1`, which PXC50 (MAX_EFFECT 29.67244701) is on record?
**A.** < 4

**Q.** What about the PXC50 (MAX_EFFECT 30.83700441) of the same compound?
**A.** < 4

**Q.** What about the PXC50 (MAX_EFFECT 32.02479339) of the same compound?
**A.** < 4

**Q.** Which PXC50 (MAX_EFFECT 4.405286344) does the source give for `Cn1ncc2c(Nc3ccc(F)c(F)c3)nc(Nc3ccc(F)c(F)c3)nc21` here?
**A.** < 4

**Q.** What about the PXC50 (MAX_EFFECT 13.01652893) of the same compound?
**A.** < 4

**Q.** And the PXC50 (MAX_EFFECT 15.66731141)?
**A.** < 4

**Q.** Which PXC50 (MAX_EFFECT 4.933586338) does the source give for `O=S(=O)(NCCO)c1cccnc1Nc1cccc(C(F)(F)F)c1` here?
**A.** < 4

**Q.** What about the PXC50 (MAX_EFFECT 12.19008264) of the same compound?
**A.** < 4

**Q.** And the PXC50 (MAX_EFFECT 16.29955947)?
**A.** < 4

**Q.** For `Cn1ncc2c(N3CCCCC3)nc(Nc3ccc(F)c(F)c3)nc21`, which PXC50 (BOTTOM 9.784183065, HILLSLOPE 1.295074552, MAX_EFFECT 52.03094778, TOP 54.78178501) is on record?
**A.** 5.24

**Q.** And the PXC50 (MAX_EFFECT 30.83700441)?
**A.** < 4

**Q.** And the PXC50 (MAX_EFFECT 34.09090909)?
**A.** < 4

**Q.** `Cn1ncc2c(NCC3CCOC3)nc(Nc3ccc(F)c(F)c3)nc21` (centres undefined) was tested. Which PXC50 (BOTTOM 0.0, HILLSLOPE 0.829006149, MAX_EFFECT 88.54961832, TOP 100.0) did it give?
**A.** 4.89

**Q.** What about the PXC50 (BOTTOM 5.170404417, HILLSLOPE 0.914601234, MAX_EFFECT 86.40350877, TOP 102.339634) of the same compound?
**A.** 4.72

**Q.** What about the PXC50 (BOTTOM -0.903989981, HILLSLOPE 0.887117975, MAX_EFFECT 86.41509434, TOP 97.82602818) of the same compound?
**A.** 4.97

**Q.** Which PXC50 (BOTTOM 9.319609168, HILLSLOPE 1.297043796, MAX_EFFECT 53.57833656, TOP 67.28849304) does the source give for `Cn1ncc2c(N3CCOCC3)nc(Nc3ccc(F)c(F)c3)nc21` here?
**A.** 5.29

**Q.** What about the PXC50 (MAX_EFFECT 10.12396694) of the same compound?
**A.** < 4

**Q.** And the PXC50 (MAX_EFFECT 42.73127753)?
**A.** < 4

**Q.** `Cc1nc(CN(C)C(=O)c2ccc(Cn3cnnn3)cc2)cs1` was tested. Which PXC50 (MAX_EFFECT 1.360544218) did it give?
**A.** < 4

**Q.** What about the PXC50 (MAX_EFFECT 4.347826087) of the same compound?
**A.** < 4

**Q.** What about the PXC50 (MAX_EFFECT 4.72854641) of the same compound?
**A.** < 4

**Q.** Which PXC50 (BOTTOM -3.252318024, HILLSLOPE 0.711277169, MAX_EFFECT 57.23140496, TOP 100.0) does the source give for `OCCNc1nc(Nc2cccc(OC(F)(F)F)c2)nc2ccsc12` here?
**A.** 4.23

**Q.** And the PXC50 (MAX_EFFECT 49.7098646)?
**A.** < 4

**Q.** What about the PXC50 (MAX_EFFECT 49.77973568) of the same compound?
**A.** < 4

**Q.** For `CN(CCN)c1nc(Nc2ccc(F)c(F)c2)nc2c1cnn2C`, which PXC50 (BOTTOM 2.133170856, HILLSLOPE 1.093077372, MAX_EFFECT 77.62557078, TOP 100.0) is on record?
**A.** 4.41

**Q.** And the PXC50 (BOTTOM 3.57857286, HILLSLOPE 1.096477566, MAX_EFFECT 74.90566038, TOP 102.700119)?
**A.** 4.36

**Q.** What about the PXC50 (BOTTOM 5.354463627, HILLSLOPE 0.967320352, MAX_EFFECT 79.31688805, TOP 100.0) of the same compound?
**A.** 4.54

**Q.** For `c1cc(-c2ccc3c(c2)CCC32CCN(c3nncs3)CC2)co1`, which PXC50 (BOTTOM 1.725579768, HILLSLOPE 1.730442881, MAX_EFFECT 81.97573657, TOP 100.0) is on record?
**A.** 4.31

**Q.** And the PXC50 (BOTTOM 2.845642281, HILLSLOPE 1.539467031, MAX_EFFECT 93.05555556, TOP 100.0)?
**A.** 4.55

**Q.** What about the PXC50 (BOTTOM 5.084669568, HILLSLOPE 1.629318142, MAX_EFFECT 90.60402685, TOP 100.0) of the same compound?
**A.** 4.52

**Q.** Which results are given for `COc1ccc(-c2nc3c([nH]2)CCNC3C(=O)O)c2ccc(C)nc12` (centres undefined)?
**A.** PXC50 (BOTTOM 1.718114205, HILLSLOPE 1.017534888, MAX_EFFECT 58.69565217, TOP 100.0): 4.17; PXC50 (BOTTOM 3.702697872, HILLSLOPE 1.816429842, MAX_EFFECT 76.89768977, TOP 100.0): 4.25; PXC50 (BOTTOM -10.20592251, HILLSLOPE 0.737543358, MAX_EFFECT 64.87455197, TOP 100.0): 4.33
